We go through 56 molecules from PubChem BioAssay (Tox21).

Results filed as inconclusive are left out. Values without a mark were called inactive. Active and inactive are the calls of the source. Calls come from the whole dose curve; as a rule, active = well fitted cell-killing curve with a large enough effect in the repeat runs; inconclusive = weak or mixed curves, or effect the other way; inactive = flat fitted curve, though single readings scatter.

Experiment [1] in a line: cAMP Responsive Elements (CRE) small molecule antagonists, cell-based qHTS assay: qHTS cell viability counter screen (AID 2060913). Note: nearly all actives have a fitted effect of over 40% in size. Put shortly:
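Steps: cells plated and held 18 hrs at 37 C/5% CO2; compounds and NKH477 (0.25 uM final) added; 3 hrs incubation; reporter substrate read; CellTiter-Glo added to measure cytotoxicity by luminescence.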
On the technique in general: Quantitative high-throughput screening tests each substance at several concentrations.

A short description of experiment [2]: cAMP Responsive Elements (CRE) small molecule agonists, cell-based qHTS assay: qHTS cell viability counter screen (AID 2060914). Note: nearly all actives have a fitted effect of over 50% in size. Put shortly: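 Cells are seeded and incubated 18 h, treated with compounds in DMSO for 3 h, read for the bla reporter, then given CellTiter-Glo; luminescence is measured after 30 min at room temperature.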
% is set by controls: 0 for no effect and ±100 for the full control effect.

As to `C[Si](C)(C)N[Si](C)(C)C`, the Potency result in experiment [1] and in experiment [2] was “inactive” in each case.

For `Cc1oc(C)c(C(=O)Nc2ccccc2)c1C`, the Potency result in experiment [1] and in experiment [2] was “inactive” throughout.

For the molecule `CCCNC(=O)NS(=O)(=O)c1ccc(Cl)cc1`, the Potency result in experiment [1] and in experiment [2] was “inactive” throughout.

Turning to `CC(=O)O[C@@]12CO[C@@H]1C[C@H](O)[C@@]1(C)C(=O)[C@H](O)C3=C(C)[C@@H](OC(=O)[C@H](O)[C@@H](NC(=O)OC(C)(C)C)c4ccccc4)C[C@@](O)([C@@H](OC(=O)c4ccccc4)[C@H]21)C3(C)C`, the Potency entry in experiment [1] and in experiment [2] was “inactive” in each case.

Take `CC(C)(C#N)Nc1nc(Cl)nc(NC2CC2)n1`: the Potency entry in experiment [1] and in experiment [2] was “inactive” throughout.

With `C=C(C)C(=O)OCCOC1CC2CC1C1C=CCC21` (configuration not stated), the Potency entry in experiment [1] and in experiment [2] was “inactive” each time.

As for `CC(C)c1ccccc1N`, the Potency entry in experiment [1] and in experiment [2] was “inactive” each time.

With `COc1cccc(Br)c1`, the Potency result in experiment [1] and in experiment [2] was “inactive” in each case.

In the case of `CCCCCOC(=O)Nc1nc(=O)n([C@@H]2O[C@H](C)[C@@H](O)[C@H]2O)cc1F`, the Potency entry in experiment [1] and in experiment [2] was “inactive” throughout.

Take `Oc1ccccc1`: the Potency entry in experiment [1] and in experiment [2] was “inactive” in each case.

On to `O=C1OC(=O)C2C3C=CC(C3)C12` (configuration not stated), for which the Potency entry in experiment [1] and in experiment [2] was “inactive” each time.

Consider `CCCCCCCCCCCC(=O)OCC(C)OC(=O)CCCCC(=O)O` (configuration not stated), for which the Potency result in experiment [1] and in experiment [2] was “inactive” throughout.

As for `O=C1OC(=O)c2cc(-c3ccc4c(c3)C(=O)OC4=O)ccc21`, the Potency result in experiment [1] and in experiment [2] was “inactive” each time.

With `CCC(CO)(CO)COCC(CC)(CO)CO`, the Potency entry in experiment [1] and in experiment [2] was “inactive” throughout.

For `COc1ccc(Cl)cc1C`, the Potency result in experiment [1] and in experiment [2] was “inactive” in each case.

In the case of `CC(C)NCC(O)COc1ccc(CCOCC2CC2)cc1` (configuration not stated), the Potency result in experiment [1] and in experiment [2] was “inactive” in each case.

Turning to `CN1C(=O)CC[C@H]1c1cccnc1`, the Potency result in experiment [1] and in experiment [2] was “inactive” throughout.

As to `O=C(O)C1CCC(C(=O)O)CC1` (configuration not stated), the Potency entry in experiment [1] and in experiment [2] was “inactive” throughout.

In the case of `CC(C)Nc1ccccc1`, the Potency result in experiment [1] and in experiment [2] was “inactive” each time.

As for `CN(CCCN1c2ccccc2CCc2ccccc21)CC(=O)c1ccc(Cl)cc1`, the Potency entry in experiment [1] and in experiment [2] was “inactive” in each case.

With `C1C[C@@H]2[C@H]3CC[C@H](C3)[C@@H]2C1`, the Potency result in experiment [1] and in experiment [2] was “inactive” each time.

As to `C=CCOC(=O)C(=C)C`, the Potency result in experiment [1] and in experiment [2] was “inactive” throughout.

As for `C=CS(=O)(=O)O`, the Potency result in experiment [1] and in experiment [2] was “inactive” throughout.

In the case of `OCCN1CCOCC1`, the Potency result in experiment [1] and in experiment [2] was “inactive” throughout.

As for `O=C(O)c1cc(N=Nc2ccc([N+](=O)[O-])cc2)ccc1O`, the Potency entry in experiment [1] and in experiment [2] was “inactive” each time.

Turning to `CCOCN(C(=O)CS(=O)(=O)O)c1c(C)cccc1CC`, the Potency entry in experiment [1] and in experiment [2] was “inactive” each time.

With `CC1OC(=O)C(C)OC1=O` (configuration not stated), the Potency entry in experiment [1] and in experiment [2] was “inactive” each time.

For `COc1ccc([C@@H]2Sc3ccccc3N(CCN(C)C)C(=O)[C@@H]2OC(C)=O)cc1`, the Potency result in experiment [1] and in experiment [2] was “inactive” in each case.

In the case of `Oc1cccc2c(O)cccc12`, the Potency entry in experiment [1] and in experiment [2] was “inactive” throughout.

For the molecule `CC(C(=O)O)c1ccc(-c2ccccc2)c(F)c1` (configuration not stated), the Potency result in experiment [1] and in experiment [2] was “inactive” in each case.

In the case of `CC1(CO)CN(c2ccccc2)NC1=O` (configuration not stated), the Potency entry in experiment [1] and in experiment [2] was “inactive” in each case.

Consider `Cc1ccc(-c2ccccc2C#N)cc1`, for which the Potency entry in experiment [1] and in experiment [2] was “inactive” each time.

Consider `CCC(=O)Nc1cccc(N)c1`, for which the Potency result in experiment [1] and in experiment [2] was “inactive” each time.

On to `N#CC1(N)CCCCC1`, for which the Potency entry in experiment [1] and in experiment [2] was “inactive” in each case.

As for `N[C@@H](CCC(=O)O)C(=O)O`, the Potency entry in experiment [1] and in experiment [2] was “inactive” in each case.

As for `C=CCOC(=O)CCC1CCCCC1`, the Potency entry in experiment [1] and in experiment [2] was “inactive” each time.

Turning to `C[C@@H]1CC[C@@]2(OC1)O[C@H]1C[C@H]3[C@@H]4CC[C@H]5C[C@@H](O)CC[C@]5(C)[C@H]4CC(=O)[C@]3(C)[C@H]1[C@@H]2C`, the viability change, negative = cytotoxic in experiment [1] is 0.912% [at 8.39 µM]. Moreover, the activity change, negative = cytotoxicity in experiment [2] is -1.47% [at 8.39 µM].

`CC1COC(=O)O1` (configuration not stated): the Potency entry in experiment [1] and in experiment [2] was “inactive” in each case.

Regarding `CCCCCCCCCCCCCCCCC(C(=O)O)C(O)(CC(=O)O)C(=O)O` (configuration not stated), the Potency entry in experiment [1] and in experiment [2] was “inactive” in each case.

On to `O=S(=O)(c1cccc2cnccc12)N1CCCNCC1`, for which the Potency entry in experiment [1] and in experiment [2] was “inactive” each time.

`CC(C)S`: the Potency entry in experiment [1] and in experiment [2] was “inactive” each time.

With `CCCCCCCCOC(=O)c1ccc(O)cc1`, the Potency entry in experiment [1] and in experiment [2] was “inactive” throughout.

Consider `CC(O)CC(C)O` (configuration not stated), for which the Potency result in experiment [1] and in experiment [2] was “inactive” each time.

On to `Nc1[nH]c(=O)ncc1F`, for which the Potency result in experiment [1] and in experiment [2] was “inactive” throughout.

On to `C=C(C)[C@@H]1CC=C(C)C(=O)C1`, for which the Potency entry in experiment [1] and in experiment [2] was “inactive” each time.

For the molecule `CCOC(=O)CC(=O)C(=O)OCC`, the Potency entry in experiment [1] and in experiment [2] was “inactive” in each case.

Take `C=C(C)C(=O)Nc1ccc(Cl)c(Cl)c1`: the Potency result in experiment [1] and in experiment [2] was “inactive” in each case.

As to `C=C/C(C)=C/C/C=C(\C)CCC=C(C)C`, the Potency result in experiment [1] and in experiment [2] was “inactive” in each case.

As to `CCN(CC)CCNC(=O)c1cc(S(C)(=O)=O)ccc1OC`, the Potency result in experiment [1] and in experiment [2] was “inactive” throughout.

For `CCNC(=O)[C@@H]1CCCN1C(=O)[C@H](CCCN=C(N)N)NC(=O)[C@H](CC(C)C)NC(=O)CNC(=O)[C@H](Cc1ccc(O)cc1)NC(=O)[C@H](CO)NC(=O)[C@H](Cc1c[nH]c2ccccc12)NC(=O)[C@H](Cc1cnc[nH]1)NC(=O)[C@@H]1CCC(=O)N1`, the Potency result in experiment [1] and in experiment [2] was “inactive” in each case.

With `NC(=O)c1cn(Cc2c(F)cccc2F)nn1`, the Potency result in experiment [1] and in experiment [2] was “inactive” each time.

In the case of `O=CC1CC1`, the Potency entry in experiment [1] and in experiment [2] was “inactive” in each case.

Regarding `CC(C)(C)C1CCC(=O)CC1`, the Potency entry in experiment [1] and in experiment [2] was “inactive” each time.

For `O=C(OCCOCCOCCOC(=O)c1ccccc1)c1ccccc1`, the Potency entry in experiment [1] and in experiment [2] was “inactive” in each case.

On to `NC(=O)c1ncn([C@@H]2O[C@H](CO)[C@@H](O)[C@H]2O)n1`, for which the Potency entry in experiment [1] and in experiment [2] was “inactive” each time.

As to `Cc1nc(C2CCCCC2)c(-c2ccc(S(N)(=O)=O)c(F)c2)o1`, the Potency entry in experiment [1] and in experiment [2] was “inactive” each time.
